Assay outcomes (PubChem)
HTR5A inv ag: HTR5A inverse agonists in luminescence cell assay, primary screen, counter-screen for OPRM1-OPRD1 heterodimer inverse agonist project, full-deck HTS | HTR5A cell line, inverse agonism | 5-hydroxytryptamine receptor 5A (Homo sapiens), P47898 | 340,000 compounds, 0.083% hits | inhibition, % at 9.3 µM; in the data active = inhibition mostly above about 23%, no sharp cut-off; inactive = mostly below about 18%;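 also: 0% = cells with DMSO and 100% = no-cell wells with DMSO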
Target sequence (P47898 whole entry, looked up): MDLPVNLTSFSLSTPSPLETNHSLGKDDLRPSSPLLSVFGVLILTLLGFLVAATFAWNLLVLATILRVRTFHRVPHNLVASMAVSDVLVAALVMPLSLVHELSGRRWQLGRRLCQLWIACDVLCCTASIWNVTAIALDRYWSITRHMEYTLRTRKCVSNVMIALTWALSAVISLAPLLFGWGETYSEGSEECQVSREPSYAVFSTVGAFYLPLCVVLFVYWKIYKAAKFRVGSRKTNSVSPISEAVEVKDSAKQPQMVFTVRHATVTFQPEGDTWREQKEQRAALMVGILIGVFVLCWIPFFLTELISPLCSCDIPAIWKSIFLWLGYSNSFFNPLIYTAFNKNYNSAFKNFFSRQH
OPRM1-OPRD1 inv: inverse agonists of MOR-DOR heterodimerization, primary screen, cell-based, luminescence. Mu-type opioid receptor (Homo sapiens) + Delta-type opioid receptor (Homo sapiens), …. inhibition, % at 9.3 µM. cell-based MOR-DOR heterodimer luminescence, inverse agonism. 340,000 compounds, 0.21% hits. AID 504357, 2011; in the data active = inhibition above about 22%, passing the limit was not always enough;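 also: 0% = cells with DMSO and 100% = wells without cells with DMSO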
HGIII-sPLA2 inh: human group III sPLA2 inhibitors, primary screen, biochemical, QFRET, BODIPY PC-A2 liposome substrate; Group 3 secretory phospholipase A2 (Homo sapiens), Q9NZ20; QFRET BODIPY PC-A2 liposome hydrolysis, fluorescence; inhibition, % at 12.2 µM; 370,000 compounds, 0.56% hits;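 active = inhibition above mean plus 3 SD of compounds lying within the high and low control bounds, cut at about 19% in these data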;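 also: 0% = median of test compound wells and 100% = no enzyme DMSO wells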
HTR5A ag: HTR5A agonists in luminescence cell assay, primary screen, counter-screen for OPRM1-OPRD1 heterodimer agonist project, full-deck HTS; 5-hydroxytryptamine receptor 5A (Homo sapiens), P47898; cell-based; activation, % at 9.3 µM; 340,000 compounds, 0.61% hits; in the data active = activation mostly above about 9.5%, no sharp cut-off; inactive = mostly below about 7.6%;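 also: 0% = cells with vehicle only and 100% = reference agonist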
m5-HT2A agonist: mouse Htr2a agonists via beta-arrestin recruitment, primary screen, cell-based, luminescence; 5-hydroxytryptamine receptor 2A (Mus musculus), P35363; CHO-K1 mHTR2A beta-arrestin complementation; percent of 30 µM serotonin response; activation, % at 7.6 µM; 360,000 compounds, 0.66% hits;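 active = activation above a run cutoff, the mean activation of all tested compounds plus 3 SD, cut at about 14% in these data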;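 also: 0% = plate median of compound wells and 100% = 30 µM serotonin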
OPRM1-OPRD1 ag: agonists of OPRM1-OPRD1 heterodimerization, primary screen, cell-based, luminescence | cells | activation, % at 9.3 µM | 340,000 compounds, 0.3% hits; in the data active = activation above about 18%;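 also: 0% = vehicle-treated cells and 100% = reference agonist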
hGIII sPLA2 conf: human group III sPLA2 inhibitors, confirmation, biochemical, QFRET, triplicate | shares compounds with HGIII-sPLA2 inh | recombinant hGIII-sPLA2, BODIPY PC-A2 QFRET fluorescence | inhibition, % at 12.2 µM | 2,000 compounds, 34% hits;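 active = mean inhibition across triplicates above the hit cutoff set in the earlier primary screen, cut at about 19% in these data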;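 also: 0% = enzyme with DMSO and 100% = DMSO wells lacking enzyme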
535nm interf: 535nm fluorescence optical interference, confirmation, artefact control for HGIII-sPLA2 inhibitor project, biochemical, QFRET | shares compounds with HGIII-sPLA2 inh | BODIPY FL product fluorescence interference | inhibition, % at 12.2 µM | 2,000 compounds, 8.5% hits | AID 743282, 2014;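 active = average inhibition above the solvent-only control mean plus 3 SD, cut at about 6% in these data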;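 also: 0% = DMSO with substrate plus product and 100% = DMSO with substrate alone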
535nm interf DR: 535nm fluorescence optical interference, dose response, artefact control for HGIII-sPLA2 inhibitor project, biochemical, QFRET; shares compounds with HGIII-sPLA2 inh; BODIPY FL product fluorescence interference, cell-free; IC50, µM; 240 tested, under 10 active;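 active = IC50 at or below 10 µM; inactive = IC50 above 10 µM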
* hit, by the source's call; . = not tested or not shown. In the library only some 2.2% were active in any assay of this set; here they are far more common.

SMILES	HTR5A inv ag	OPRM1-OPRD1 inv	HGIII-sPLA2 inh	HTR5A ag	m5-HT2A agonist	OPRM1-OPRD1 ag	hGIII sPLA2 conf	535nm interf	others
COc1ccc(CCNC(=O)c2cnn3c(C(F)F)cc(C)nc23)cc1OC	3	1	20*	-1	-3	0	6	-11
O=C(O)c1ccc2c(c1)C(=O)N(c1ccc(C(=O)OCC(=O)c3ccccc3)cc1)C2=O	-1	10	0	-2	-3	-2	.	.
Cc1ccsc1S(=O)(=O)n1c(CN2CCOCC2)nc2ccccc21	.	.	0	.	.	.	.	.
COc1ccc(C(=O)OCC(=O)c2ccc(S(=O)(=O)N3CCCCC3)cc2)c(OC)c1	4	9	0	1	12	-1	.	.
O=C(OC12CCCN(C1)/C(=C/c1ccc(Cl)cc1)C2)c1ccno1 (stereo not given)	.	.	-6	.	.	.	.	.
CN(C)C(=O)NCCCC#Cc1ccccc1	.	.	8	.	.	.	.	.
COc1ccccc1CNC(=O)C[C@@H]1CC[C@H]2[C@@H](COC[C@H](O)CN2Cc2ccccc2)O1	.	.	4	.	1	.	.	.
CCOCCCNC(=S)Nc1ccc(Br)cc1Cl	4	2	20*	-1	1	0	5	-6
COC(=O)[C@H]1C[C@@]2(n3ccc4ccccc43)c3ccccc3N(S(=O)(=O)c3ccccc3)[C@H]2N1	.	.	-6	.	.	.	.	.
O=C(c1cc2ccccc2oc1=O)N1CCN(Cc2ccc3c(c2)OCO3)CC1	-2	5	7	1	3	-1	.	.
CCOc1ccc2c(c1)-c1c(ssc1=S)C(C)(C)N2C	-8	4	36*	-1	-2	-1	46*	14*
COc1ccc(C(=O)NC(=S)NNC(=O)c2ccco2)cc1	1	13	19*	2	5	-2	29*	-2	535nm interf DR=>122
N#CCC[C@@H]1CC[C@]2(CCCN(S(=O)(=O)c3ccccc3)C2)O1	.	.	17	.	.	.	.	.
CN(CCCS(=O)(=O)[O-])c1ccc(/C=C/c2ccc3ccccc3[n+]2C)cc1	-11	14	21*	3	-9	-3	6	-7
O=C(NCCN1CCN(c2ccccc2)CC1)C1CCN(S(=O)(=O)c2cccs2)CC1	-14	13	8	6	0	-3	.	.
Cc1ccc(-n2c(SCc3cccc4ccccc34)nnc2-c2ccccn2)cc1	.	.	-5	.	.	.	.	.
C/C(=N\NC(=O)c1nn(C)c(C)c1Br)c1ccc(NC(=O)c2ccccc2F)cc1	2	3	22*	-1	-4	-1	-1	-11
CCOC(=O)C1=C(C(=O)OCC)C2N(Cc3ccc(Br)cc3)c3ccccc3[C@@]23C[C@@H](C(=O)OC)N(S(=O)(=O)c2cccs2)C3=N1 (stereo not given in full)	.	.	9	.	.	.	.	.
COC(=O)C[C@@H]1CC[C@H]2[C@H](COc3ccc(NC(=O)Nc4ccc(Cl)cc4)cc3C(=O)N2C)O1	.	.	-19	.	.	.	.	.
O=C(Nc1ccccc1)c1ccc(C(=O)Nc2ccccc2)nc1	11	11	1	-4	-1	-2	.	.
Cc1cccc(C(=O)NC(=S)N2CCN(C)CC2)c1	11	15	5	4	-2	-3	.	.
CC(=O)Nc1ccc(-c2csc(NNC(=O)c3ccccc3)n2)cc1	1	-11	33*	-2	6	2	22*	4
COc1ccc(-c2cc3ccc(F)cc3cn2)cc1	-4	-18	-4	3	-5	3	.	.
CC(C)C[C@@H]1COc2cc(Br)ccc2S(=O)(=O)N1Cc1cn(CCC2OCCCO2)nn1	.	.	23*	.	.	.	0	-29
Cc1ccc(C)c(-n2cc[nH]c2=S)c1	6	1	20*	-2	5	0	8	-5
SMILES	HTR5A inv ag	OPRM1-OPRD1 inv	HGIII-sPLA2 inh	HTR5A ag	m5-HT2A agonist	OPRM1-OPRD1 ag	hGIII sPLA2 conf	535nm interf	others
CC[C@@]1(c2cccc(Cl)c2)C(=O)N(C(=O)OC(C)C)N1C(=O)OC(C)C	.	.	3	.	.	.	.	.
O=C(CSc1nc2ccccc2c(=O)n1-c1ccc(Cl)cc1)c1ccco1	25	12	-15	3	0	-3	.	.
CC(/C=C1\SC(=S)N(CCC(=O)Nc2ccc(O)cc2)C1=O)=C\c1ccccc1	-1	-18	19*	-3	-3	3	-3	4
Cc1cccc(NC(=S)NCCCN2CCOCC2)c1	3	13	19*	1	2	-3	3	0
Cn1ccc2c(N3CCCCCCC3)cc3c(c21)C1CCC3O1 (stereo not given)	.	.	20*	.	3	.	32*	-7	535nm interf DR=>122
NC(c1csc(Nc2ccc(C(=O)NCCCO)cn2)n1)C1CCCCC1 (stereo not given)	.	.	23*	.	3	.	7	-19
C/C(=N\NC(=O)c1ccccc1F)c1ccc2c(c1)Nc1ccccc1S2	4	-66	20*	-2	-1	12	45*	10*
CCN=c1scc(C)n1/N=C/c1cc(Br)c(O)c(Br)c1	3	-2	22*	6	-4	0	21*	1
COc1cc(-c2nnc(SCC(=O)NN=Cc3c[nH]c4ccccc34)n2-c2ccccc2)cc(OC)c1OC	.	.	-24	.	.	.	.	.
COC(=O)C1CN(Cc2cn(Cc3ccc(OC)cc3)nn2)CCS(=O)(=O)N1Cc1ccc(OC)cc1 (stereo not given)	.	.	10	.	.	.	.	.
CC(C)Oc1ccc(CC2CCC(=O)N(C)C2=O)cc1 (stereo not given)	15	14	21*	-6	-3	-3	4	-7
Cc1ccc(O)c(C(C)c2c[nH]c3ccccc23)c1 (stereo not given)	.	.	-73	.	.	.	.	.
Nc1ccc(S(=O)(=O)NN=CC=Cc2ccccc2[N+](=O)[O-])cc1	11	-9	0	-3	-6	2	.	.
CCOC(=O)N1CCN(C(=O)C[C@H]2C(=O)N(CCCOC)C3=CCCC[C@@]32C(=O)OCC)CC1	.	.	7	.	.	.	.	.
CC(=O)/C(=N\Nc1cccc(Cl)c1)Sc1nnc(-c2ccccc2)n1-c1ccccc1	-5	3	20*	3	2	0	7	-3
COc1cc(OC)cc(-c2c(-c3cccs3)c3cc(-c4cccc5[nH]ccc45)ccc3n2C)c1	3	-7	29*	-1	0	1	16	9.8*
O=C(C(=O)N1CCC(CNC(=O)c2sc3ccccc3c2Cl)CC1)c1cccs1	.	.	0	.	.	.	.	.
